Among the data in ChEMBL document CHEMBL4296182, “CO-ADD screening of NIH NCI Diversity Set V” are Inhibition values, retold here.

One assay has as its system Staphylococcus aureus. In words: Antibacterial activity against Staphylococcus aureus MRSA ATCC 43300 (CO-ADD:GP_020); MIC in CAMBH media using NBS plates, by Resazurin F(560/590). Format: functional. The settings on record: Concentration 20 uM, ASSAY_TEST Inhibition of Bacterial Growth, detection method Resazurin, Fluorescence (ex560/em590), MEDIA CAMHB, plate type 384well, CORNING #3640, time 18 hr. A general note: The colour change of resazurin is a common sign of viable cells or microbes.

A further assay has as its system Acinetobacter baumannii. In words: Antibacterial activity against Acinetobacter baumannii ATCC 19606 (CO-ADD:GN_034); MIC in CAMBH media using NBS plates, by Resazurin F(560/590). Format: functional. The following applies: Concentration 20 uM, ASSAY_TEST Inhibition of Bacterial Growth, detection method Resazurin, Fluorescence (ex560/em590), MEDIA CAMHB, plate type 384well, CORNING #3640, time 18 hr.

Another assay deals with Escherichia coli. As to the kind of experiment: Antibacterial activity against Escherichia coli ATCC 25922 (CO-ADD:GN_001); MIC in CAMBH media using NBS plates, by Resazurin F(560/590). Type of assay: functional. The settings on record: Concentration 20 uM, ASSAY_TEST Inhibition of Bacterial Growth, detection method Resazurin, Fluorescence (ex560/em590), MEDIA CAMHB, plate type 384well, CORNING #3640, time 18 hr.

In a further assay the test system is Klebsiella pneumoniae. The settings on record: Concentration 20 uM; ASSAY_TEST Inhibition of Bacterial Growth; detection method Absorption (OD600); MEDIA CAMHB; plate type 384well; NBS; CORNING #3640; time 18 hr.
For the next assay, the system named is Candida albicans. The following applies: 20 µM.
The subject of another assay is Cryptococcus neoformans. The settings on record: Concentration 20 uM; ASSAY_TEST Inhibition of Fungal Growth; detection method Resazurin; Absorption (OD600-OD570); plate type 384well; NBS; CORNING #3640.

For part of these data: Results with a measured potency or affinity are listed apart.

Turning to `c1ccc2c(c1)cnc1ccccc12` [PHENANTHRIDINE], the Inhibition in the assay with Staphylococcus aureus is 1.61%; in the assay with Acinetobacter baumannii it was -6.38%; in the assay on Escherichia coli it was 4.54%; in the assay with Klebsiella pneumoniae it was 11.56%; in the assay on Candida albicans, 4.34%; in the assay on Cryptococcus neoformans, -7.16%.
On to `O=C1OC(CN(Cc2ccccc2)Cc2ccccc2)CN1/N=C/c1ccc([N+](=O)[O-])o1` (stereo not drawn), for which the Inhibition is -19.95% in the assay on Staphylococcus aureus; -14.51% in the assay with Acinetobacter baumannii; 10.29% with Escherichia coli; 6.15% in the assay on Klebsiella pneumoniae; 10.5% in the assay with Candida albicans; -4.47% in the assay on Cryptococcus neoformans.
Take `N=C(N)NC(=S)Nc1ccc(Cl)cc1`: the Inhibition is 29.08% with Staphylococcus aureus; 3.91% with Acinetobacter baumannii; 19.57% in the assay on Escherichia coli; 9.15% with Klebsiella pneumoniae; 20% in the assay with Candida albicans; -7.26% with Cryptococcus neoformans.
Regarding `O=C1COc2c1ccc(O)c2O`, the Inhibition in the assay with Staphylococcus aureus was 0.46%; in the assay with Acinetobacter baumannii, -23.14%; in the assay on Escherichia coli, 5.49%; in the assay on Klebsiella pneumoniae, 7.13%; with Candida albicans, 0.16%; in the assay on Cryptococcus neoformans, -9.43%.
Turning to `COc1cc2c(cc1OC)C(=O)Cc1ccc3c(c1CN(C)CC2)OCO3`, the Inhibition is 7.05% with Staphylococcus aureus; 12.34% with Acinetobacter baumannii; 18.89% in the assay with Escherichia coli; 9.37% with Klebsiella pneumoniae; -0.52% in the assay with Candida albicans; -7.07% in the assay on Cryptococcus neoformans.
As to `N#CC1C=Cc2c(ccc3ccccc23)N1C(=O)c1ccccc1` (stereo not drawn), the Inhibition with Staphylococcus aureus is 29.76%; in the assay with Acinetobacter baumannii, -9.2%; with Escherichia coli it was 7.35%; in the assay on Klebsiella pneumoniae, 24.48%; in the assay on Candida albicans, 11.9%; in the assay on Cryptococcus neoformans, 2.44%.
In the case of `O=C(COc1cc(Cl)c(Cl)cc1Cl)Nc1ccc([N+](=O)[O-])cc1Cl`, the Inhibition was 25.16% in the assay with Staphylococcus aureus; -3.59% with Acinetobacter baumannii; 13.57% with Escherichia coli; 15.89% in the assay with Klebsiella pneumoniae; 2.39% in the assay with Candida albicans; 1.18% with Cryptococcus neoformans.
As to `CN(C)c1ccc2c(c1)Sc1cc(N(C)C)ccc1N2C(=O)c1ccccc1`, the Inhibition in the assay on Staphylococcus aureus was -9.71%; in the assay with Acinetobacter baumannii, 0.08%; with Escherichia coli, 1.67%; in the assay on Klebsiella pneumoniae it was 25.07%; in the assay with Candida albicans, 11%; with Cryptococcus neoformans, -3.81%.
For the molecule `Cc1ccc(CC#N)c(-c2c(CC#N)ccc(C)c2C)c1C`, the Inhibition with Staphylococcus aureus is 10.31%; in the assay with Acinetobacter baumannii, -9.1%; in the assay with Escherichia coli, 13.28%; with Klebsiella pneumoniae, 6.29%; in the assay with Candida albicans, 3.94%; in the assay on Cryptococcus neoformans, -13.71%.
`CC(C)n1cc(C#N)c(N)n1`: the Inhibition was -0.87% in the assay on Staphylococcus aureus; -8.48% in the assay with Acinetobacter baumannii; 18.87% with Escherichia coli; 15.17% with Klebsiella pneumoniae; 3.75% in the assay with Candida albicans; -6.7% with Cryptococcus neoformans.
Regarding `N=C(N)Nc1nc2cc([N+](=O)[O-])ccc2[nH]1`, the Inhibition in the assay on Staphylococcus aureus is 9.17%; with Acinetobacter baumannii it was -6.93%; in the assay on Escherichia coli it was 5.92%; in the assay with Klebsiella pneumoniae, 26.99%; with Candida albicans, -2.1%; in the assay on Cryptococcus neoformans, -6.56%.
On to `O[C@@H](c1cc(-c2ccc(C(F)(F)F)cc2)nc(C(F)(F)F)c1)[C@H]1CCCCN1`, for which the Inhibition with Staphylococcus aureus was 4.92%; with Acinetobacter baumannii, 7.22%; in the assay on Escherichia coli it was 8.91%; with Klebsiella pneumoniae it was 19.18%; in the assay with Candida albicans, 3.72%; with Cryptococcus neoformans, -3.44%.
In the case of `CCC12CCCN3CCc4c(n(c5ccccc45)C(O)(C(=O)OC)C1)C32` (stereo not drawn), the Inhibition in the assay on Staphylococcus aureus is 7.39%; in the assay on Acinetobacter baumannii, 9.61%; in the assay with Escherichia coli, 2.09%; with Klebsiella pneumoniae, 11.45%; in the assay with Candida albicans, 0.39%; in the assay on Cryptococcus neoformans it was 5.96%.
`COc1ccc(OC)c(NC(=O)c2cc3oc4ccccc4c3cc2O)c1`: the Inhibition with Staphylococcus aureus was 13.76%; in the assay with Acinetobacter baumannii it was 8.19%; with Escherichia coli, 5.92%; with Klebsiella pneumoniae it was 9.42%; in the assay with Candida albicans, -3.33%; in the assay with Cryptococcus neoformans, -0.7%.
As to `NC(=N\c1ccc(N)cc1)/C(N)=N/c1ccc(N)cc1`, the Inhibition in the assay on Staphylococcus aureus was -1.65%; in the assay on Acinetobacter baumannii it was -17.09%; with Escherichia coli, 7.03%; in the assay with Klebsiella pneumoniae, 7.69%; in the assay on Candida albicans it was 0.22%; in the assay with Cryptococcus neoformans it was -12.28%.
`O=C1COc2cccnc2N1`: the Inhibition with Staphylococcus aureus was 8.1%; with Acinetobacter baumannii, -14.05%; with Escherichia coli, 0.48%; in the assay with Klebsiella pneumoniae, 27.65%; in the assay with Candida albicans, 4.29%; with Cryptococcus neoformans it was -2.63%.
`CCCCCC(=O)N1CCCCC1`: the Inhibition with Staphylococcus aureus is 5.23%; with Acinetobacter baumannii, -9.77%; in the assay on Escherichia coli, 7.04%; in the assay on Klebsiella pneumoniae, 14.07%; in the assay on Candida albicans it was 3.39%; in the assay on Cryptococcus neoformans, 2.22%.
Consider `CC1=NC(C)(C)CC2CCC(O)C12` (stereo not drawn), for which the Inhibition is 15.01% with Staphylococcus aureus; -5.87% in the assay on Acinetobacter baumannii; 9.74% in the assay with Escherichia coli; 11.22% in the assay on Klebsiella pneumoniae; 1.52% in the assay with Candida albicans; -2.24% with Cryptococcus neoformans.
On to `ClCC(CNCc1ccccc1)c1ccccc1` (stereo not drawn), for which the Inhibition was 7.68% with Staphylococcus aureus; 11.29% with Acinetobacter baumannii; 0.62% in the assay on Escherichia coli; 19.58% in the assay with Klebsiella pneumoniae; 5.41% in the assay with Candida albicans; -7.48% in the assay on Cryptococcus neoformans.
Take `Cn1ncc2c(O)nc(N)nc21`: the Inhibition in the assay with Staphylococcus aureus is 6%; with Acinetobacter baumannii, -7.72%; with Escherichia coli, 12.24%; in the assay on Klebsiella pneumoniae it was 14.42%; in the assay on Candida albicans it was -0.53%; in the assay on Cryptococcus neoformans it was 20.28%.
In the case of `O=C(NC(=S)Nc1cc(Cl)ccc1O)c1cccc(Br)c1`, the Inhibition was 15.1% in the assay with Staphylococcus aureus; 1.75% with Acinetobacter baumannii; -0.44% with Escherichia coli; 14.73% in the assay on Klebsiella pneumoniae; -2.09% with Candida albicans; -0.86% in the assay on Cryptococcus neoformans.
Regarding `O=C(O)Cc1sc(O)nc1O`, the Inhibition in the assay with Staphylococcus aureus was 3.49%; in the assay with Acinetobacter baumannii it was -13.46%; in the assay on Escherichia coli, 1.48%; with Klebsiella pneumoniae it was 28.66%; in the assay with Candida albicans it was 28.5%; in the assay with Cryptococcus neoformans, -2.77%.
For the molecule `CCOc1ccc(S(=O)(=O)c2ccc(C)cc2)c2c1no[n+]2[O-]`, the Inhibition was 12.11% with Staphylococcus aureus; 5.81% in the assay on Acinetobacter baumannii; 11.8% in the assay on Escherichia coli; 9.49% in the assay on Klebsiella pneumoniae; 1.5% in the assay with Candida albicans; -13.62% in the assay with Cryptococcus neoformans.

Broadly, the Inhibition is the relative decrease from the control value, in per cent.
